# About 83,000 compounds went through this panel and 20% of them were active in at least one assay; those are over-represented in the sample as a whole.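 The test compound was applied at a single concentration to cells in 96-well plates for 48 hours, and percent growth was recorded.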 A number with no mark means an inactive call. Calls of active or inactive are those of the source. Rule for the calls: active = growth percent below 10; inactive = the rest.
# How the values were obtained:
# Assay in all cases: NCI-60 one-dose screen, 48 h (100 = growth as untreated, 0 = no growth, -100 = all killed)
# Details in all cases: 10 µM unless noted
# HCT-15 colon = test system: HCT-15 colon
# HT29 colon = test system: HT29 colon
# SNB-75 CNS = test system: SNB-75 CNS
# U251 CNS = test system: U251 CNS
# PC-3 prostate = test system: PC-3 prostate
# SK-MEL-5 melanoma = test system: SK-MEL-5 melanoma
# UACC-62 melanoma = test system: UACC-62 melanoma
# LOX IMVI melanoma = test system: LOX IMVI melanoma
# SK-MEL-28 melanoma = test system: SK-MEL-28 melanoma
# SK-MEL-2 melanoma = test system: SK-MEL-2 melanoma
# EKVX NSCLC = test system: EKVX NSCLC
# SN12C renal = test system: SN12C renal
# UO-31 renal = test system: UO-31 renal
# TK-10 renal = test system: TK-10 renal
# ACHN renal = test system: ACHN renal
# CAKI-1 renal = test system: CAKI-1 renal
# A498 renal = test system: A498 renal
# CCRF-CEM leukemia = test system: CCRF-CEM leukemia
# MOLT-4 leukemia = test system: MOLT-4 leukemia
SMILES,growth (HCT-15 colon),growth (HT29 colon),growth (SNB-75 CNS),growth (U251 CNS),growth (PC-3 prostate),growth (SK-MEL-5 melanoma),growth (UACC-62 melanoma),growth (LOX IMVI melanoma),growth (SK-MEL-28 melanoma),growth (SK-MEL-2 melanoma),growth (EKVX NSCLC),growth (SN12C renal),growth (UO-31 renal),growth (TK-10 renal),growth (ACHN renal),growth (CAKI-1 renal),growth (A498 renal),growth (CCRF-CEM leukemia),growth (MOLT-4 leukemia)
CCOC(=O)Cc1cnn(C)c1NC(=O)c1ccc(Cl)cc1NC(C)=O,110%,110%,76%,111%,94.6%,95.3%,99.7%,107%,130%,84.6%,76.3%,94.8%,91.6%,78.8%,111%,64.8%,105%,97.8%,102%
CC1CN(C(C)C)C(=S)N(c2ccccc2)C1=O (centres undefined),104%,104%,119%,99.9%,105%,98.1%,94.4%,93.4%,122%,98.5%,88.6%,101%,84.6%,112%,100%,68.9%,101%,90.6%,90%
Cc1cc(=O)oc2cc(Oc3nc(-c4cccs4)cn4c(-c5cccs5)cnc34)ccc12,72.9%,46.6%,35.6%,47.5%,53%,42.5%,71.1%,38.4%,23.9%,69%,64%,73.8%,60.3%,53.9%,57.3%,67.8%,64.4%,94.6%,78.7%
C/C=C/C(N)=O,96.9%,102%,90.6%,104%,93.9%,96.7%,105%,99.3%,93%,119%,95.9%,106%,91.7%,105%,96.8%,98%,108%,35.6%,96.2%
CCCCCCCCCCCCCC1=NCCN1CCO,47.2%,10.1%,150%,50.8%,31.6%,81.8%,93.5%,-52.8% (active),115%,114%,112%,69.2%,54.5%,123%,78.1%,–,108%,7.19% (active),-1.68% (active)
CN1CCN(Cc2ccc(NC(=O)c3[nH]ncc3Nc3ncnc4c3CCC4)cc2)CC1,13.7%,9.71% (active),-22.6% (active),15.4%,9.21% (active),9.53% (active),9.97% (active),7.49% (active),5.62% (active),13.6%,26%,6.07% (active),6.53% (active),2.4% (active),-10.8% (active),9.41% (active),-21.7% (active),11.1%,-2.96% (active)
C=C1CC[C@@H]2[C@](C)(COC(C)=O)[C@H](OC(C)=O)CC[C@@]2(C)[C@@H]1CC(NCc1ccc(F)cc1)C1=CCOC1=O (some centres undefined),37%,21.3%,58.1%,48%,20.8%,11.8%,32.2%,9.33% (active),77.8%,73.2%,50%,46.2%,31.3%,66.6%,50.9%,46%,51.7%,9.18% (active),-0.37% (active)
O=C(COc1cccc(/C=C2/Oc3ccccc3C2=O)c1)Nc1nccs1,81.7%,84.2%,84.8%,89.4%,14.6%,78.8%,82.9%,65.4%,124%,-32.2% (active),74.7%,70.3%,-53.2% (active),83.7%,112%,37%,93.9%,–,28.4%
CC#CC#Cc1cccc(=O)o1,36.1%,45.3%,82.4%,75.1%,78.6%,70.3%,40.8%,61.5%,23.9%,-47.3% (active),20.7%,81.6%,40.7%,73.7%,68.5%,4.28% (active),113%,11.9%,64.9%
CC(=O)CC(C)(C)c1ccc(Cl)cc1,101%,98.1%,81.9%,98.7%,93.6%,108%,101%,97.3%,115%,108%,101%,97.7%,85.5%,114%,102%,90.2%,–,101%,100%
O=C1C2CC=CCC2C(=O)N1CNc1ccc(Cl)cc1 (centres undefined),89.6%,96.3%,78.2%,94.1%,76.9%,95%,62.7%,77%,109%,94.2%,88.6%,90.8%,47%,107%,88.8%,90.2%,96.5%,120%,101%
CC1CN(Cc2ccco2)C(=S)N(c2ccccc2)C1=O (centres undefined),98.2%,93.4%,62.2%,93.4%,86.5%,100%,93.2%,94.1%,102%,108%,84.2%,92%,89.6%,100%,93.8%,60.4%,100%,83.7%,122%
CCCCN(CCCC)Cc1c(C)[nH]c2cc(OC)ccc2c1=O,107%,93.9%,89.5%,98.5%,85.2%,101%,101%,97.1%,112%,110%,104%,104%,81.2%,104%,110%,99.1%,95.8%,95.8%,90.9%
N#Cc1c(N)nc(N)nc1Nc1ccc(Br)cc1,103%,93.9%,96.8%,96.9%,79.1%,89.6%,86.4%,92.4%,110%,91.1%,44.1%,85.1%,65.6%,125%,89%,80.1%,106%,61.1%,76.5%
O=C(Nc1ccc(CN2CCOCC2)cc1)c1[nH]ncc1Nc1ncnc2sccc12,5.47% (active),9.37% (active),-24.7% (active),13.8%,11%,-16.5% (active),10.1%,-14.4% (active),7.07% (active),2.93% (active),13.4%,10.4%,8.4% (active),8.06% (active),2.49% (active),13.2%,-36.8% (active),5.37% (active),-2.6% (active)
O=C(/C=C\c1ccc2ccccc2n1)c1cc(Cl)ccc1O,73.6%,71.6%,90.6%,44.3%,90.9%,97%,71.4%,40.8%,99.6%,-9.71% (active),85.9%,110%,65.2%,95.1%,89.5%,44.9%,113%,–,54.2%
CSc1ncnc2c1ncn2C1CCCO1 (centres undefined),103%,99.7%,83.2%,103%,106%,107%,88.5%,102%,141%,99.3%,95.6%,99.1%,92.1%,106%,99%,79.1%,146%,109%,106%

# From PubChem BioAssay (NCI)
